Results filed as inconclusive are left out. The source made the active and inactive calls. The calls were made as follows: active = hit-call score of the fitted dose curve at least 0.9, where 1 is the maximum; inconclusive = response in the unintended direction; inactive = score below 0.9.
Assays:
[1] = molecular target: rat Adenylate Cyclase, Forskolin Stimulated, Adcy5 (gene 64532) (UniProt Q04400); assay: NVS_ENZ_rACFSKBinding: NovaScreen (NVS) Enzymatic Assay for rat Adenylate Cyclase, Forskolin Stimulated (AID 2283232)
Procedure: NVS_ENZ_rACFSKBinding is a biochemical, single-readout assay that uses extracted gene-proteins from Rat forebrain membranes in a tissue-based cell-free assay. Measurements were taken 1 hour after chemical dosing in a 48-well plate.NVS_ENZ_rACFSKBinding is one of one assay component(s) measured or calculated from the NVS_ENZ_rACFSKBinding assay. It is designed to make measurements of enzyme activity, a form of enzyme reporter, as detected with scintillation counting signals by Filter-based radiodetection technology.Data from the assay component NVS_ENZ_rACFSKBinding was analyzed into 1 assay endpoint. This assay endpoint, NVS_ENZ_rACFSKBinding, was analyzed in the positive analysis fitting direction relative to DMSO as the negative control and baseline of activity. Using a type of enzyme reporter, loss-of-signal activity can be used to understand changes in the enzymatic activity as they relate to the gene Adcy5. Furthermore, this assay endpoint can be referred to as a primary readout, because this assay has produced multiple assay endpoints where this one serves a enzymatic activity function. To generalize the intended target to other relatable targets, this assay endpoint is annotated to the lyase intended target family, where the subfamily is adenylyl cyclase. […]

[2] = test system: bovine Angiotensin II Receptor Type 2 (AT2), gene 407157; assay: NVS_GPCR_bAT2: NovaScreen (NVS) G Protein-Coupled Receptor Assay for bovine Angiotensin II Receptor Type 2 (AT2) (AID 2283240)
Summary of the method: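 Radioligand displacement on bovine cerebellar membranes, 1 hour incubation, filter-based scintillation counting; loss of signal vs DMSO. Duplicate single-point screen at 25 uM, then concentration-response to 50 uM maximum.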

[3] = molecular target: bovine Dopamine Receptor (DR), Non-selective Binding, DRD1 (gene 281125) (UniProt Q95136); assay: NVS_GPCR_bDR_NonSelective: NovaScreen (NVS) G Protein-Coupled Receptor Assay for bovine Dopamine Receptor (DR), Non-selective Binding (AID 2283241)
Summary of the method: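 Bovine striatal membranes; radioligand displacement read by filtration and scintillation counting 1 h after dosing, loss of signal vs DMSO. Screened in duplicate at 25 uM, then concentration-response for hits.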

[4] = molecular target: sheep Cyclooxygenase-2 (Cox2), PTGS2 (gene 443460) (UniProt P79208); assay: NVS_ENZ_oCOX2: NovaScreen (NVS) Enzymatic Assay for sheep Cyclooxygenase-2 (Cox2) (AID 2283231)
Summary of the method: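 Colorimetric absorbance read-out of COX activity, taken 0.66 hour post-dosing, using native protein from sheep placenta. Single-concentration duplicate screen (25 uM), then singleton concentration-response up to 50 uM for actives.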

[5] = molecular target: sheep Cyclooxygenase-1 (Cox1), PTGS1 (gene 443551) (UniProt P05979); assay: NVS_ENZ_oCOX1: NovaScreen (NVS) Enzymatic Assay for sheep Cyclooxygenase-1 (Cox1) (AID 2283239);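 also: actives reduce cyclooxygenase activity so potencies are for inhibitors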
Summary of the method: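 COX1 from ovine seminal vesicles, activity read colorimetrically about 0.66 h after dosing. Primary screen in duplicate at 25 uM; actives retested in concentration series; loss of signal fitted versus DMSO.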

[6] = test system: rat Monoamine Oxidase, MAO-A, Peripheral (MAOAP), gene 29253; assay: NVS_ENZ_rMAOAP: NovaScreen (NVS) Enzymatic Assay for rat Monoamine Oxidase, MAO-A, Peripheral (MAOAP) (AID 2283237)
Summary of the method: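 Rat liver mitochondrial membranes served as the MAO-A source, with enzyme activity measured by radiometric scintillation counting 1.17 hours after dosing. Loss of signal was fitted against DMSO; primary screen used 25 uM in duplicate, follow-up used concentration series.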

[7] = molecular target: rat Monoamine Oxidase, MAO-B, Central (MAOBC), Maob (gene 25750) (UniProt P19643); assay: NVS_ENZ_rMAOBC: NovaScreen (NVS) Enzymatic Assay for rat Monoamine Oxidase, MAO-B, Central (MAOBC) (AID 2283238)
Summary of the method: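 Compounds were first tested in duplicate at 25 uM against MAO-B from rat brain tissue; those passing the inhibition threshold were retested in concentration series up to 50 uM. Radiodetection by scintillation counting at 1.17 h, analysed against DMSO baseline.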

[8] = molecular target: rat Acetylcholinesterase (AChE), Ache (gene 83817) (UniProt P37136); assay: NVS_ENZ_rAChE: NovaScreen (NVS) Enzymatic Assay for rat Acetylcholinesterase (AChE) (AID 2283233)
Summary of the method: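 Rat brain membrane acetylcholinesterase activity measured colorimetrically 0.33 h after compound addition, loss of signal relative to DMSO. Primary screen in duplicate at 25 uM; actives re-run as concentration-response with 50 uM top concentration.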

[9] = molecular target: rat Monoamine Oxidase, MAO-B, Peripheral (MAOBP), Maob (gene 25750) (UniProt P19643); assay: NVS_ENZ_rMAOBP: NovaScreen (NVS) Enzymatic Assay for rat Monoamine Oxidase, MAO-B, Peripheral (MAOBP) (AID 2283242)
[10] = molecular target: rat Catechol-O-Methyl Transferase (COMT), Comt (gene 24267) (UniProt P22734); assay: NVS_ENZ_rCOMT: NovaScreen (NVS) Enzymatic Assay for rat Catechol-O-Methyl Transferase (COMT) (AID 2283235)
Summary of the method: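 Cell-free enzyme activity with protein extracted from rat dorsal striatum, measured by HPLC with absorbance detection. Compounds screened at 25 uM in duplicate; actives then run in concentration-response up to 50 uM, loss of signal versus DMSO.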

Chain of bovine Dopamine Receptor (DR), Non-selective Binding, DRD1 (gene 281125) (Q95136 whole entry, looked up): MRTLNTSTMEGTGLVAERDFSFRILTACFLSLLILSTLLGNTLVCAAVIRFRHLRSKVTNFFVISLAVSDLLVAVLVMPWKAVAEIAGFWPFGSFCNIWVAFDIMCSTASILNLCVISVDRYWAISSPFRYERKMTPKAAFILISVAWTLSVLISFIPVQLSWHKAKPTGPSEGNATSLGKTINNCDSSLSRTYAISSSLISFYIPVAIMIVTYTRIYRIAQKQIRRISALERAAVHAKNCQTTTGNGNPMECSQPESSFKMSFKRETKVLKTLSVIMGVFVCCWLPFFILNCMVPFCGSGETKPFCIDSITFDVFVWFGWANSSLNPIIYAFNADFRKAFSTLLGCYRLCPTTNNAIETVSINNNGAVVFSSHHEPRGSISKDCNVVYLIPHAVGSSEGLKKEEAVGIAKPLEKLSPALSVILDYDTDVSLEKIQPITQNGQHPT
Chain of sheep Cyclooxygenase-1 (Cox1), PTGS1 (gene 443551) (P05979 whole entry, looked up): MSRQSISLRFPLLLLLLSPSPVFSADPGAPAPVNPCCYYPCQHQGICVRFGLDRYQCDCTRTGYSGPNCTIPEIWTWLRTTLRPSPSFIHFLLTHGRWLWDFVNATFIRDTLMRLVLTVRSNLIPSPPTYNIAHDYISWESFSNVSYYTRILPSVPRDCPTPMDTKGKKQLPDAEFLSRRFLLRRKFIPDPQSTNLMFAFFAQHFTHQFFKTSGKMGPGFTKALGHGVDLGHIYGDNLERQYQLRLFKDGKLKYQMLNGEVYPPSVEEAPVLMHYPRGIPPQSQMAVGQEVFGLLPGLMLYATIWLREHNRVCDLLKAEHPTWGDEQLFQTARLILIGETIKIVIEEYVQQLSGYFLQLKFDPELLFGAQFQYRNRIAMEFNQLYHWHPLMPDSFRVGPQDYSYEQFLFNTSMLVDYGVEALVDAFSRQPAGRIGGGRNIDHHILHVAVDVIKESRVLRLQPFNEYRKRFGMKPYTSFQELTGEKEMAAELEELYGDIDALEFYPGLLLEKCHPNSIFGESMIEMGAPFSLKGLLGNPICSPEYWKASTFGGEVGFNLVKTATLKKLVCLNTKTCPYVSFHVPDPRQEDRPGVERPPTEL
Chain of sheep Cyclooxygenase-2 (Cox2), PTGS2 (gene 443460) (P79208 whole entry, looked up): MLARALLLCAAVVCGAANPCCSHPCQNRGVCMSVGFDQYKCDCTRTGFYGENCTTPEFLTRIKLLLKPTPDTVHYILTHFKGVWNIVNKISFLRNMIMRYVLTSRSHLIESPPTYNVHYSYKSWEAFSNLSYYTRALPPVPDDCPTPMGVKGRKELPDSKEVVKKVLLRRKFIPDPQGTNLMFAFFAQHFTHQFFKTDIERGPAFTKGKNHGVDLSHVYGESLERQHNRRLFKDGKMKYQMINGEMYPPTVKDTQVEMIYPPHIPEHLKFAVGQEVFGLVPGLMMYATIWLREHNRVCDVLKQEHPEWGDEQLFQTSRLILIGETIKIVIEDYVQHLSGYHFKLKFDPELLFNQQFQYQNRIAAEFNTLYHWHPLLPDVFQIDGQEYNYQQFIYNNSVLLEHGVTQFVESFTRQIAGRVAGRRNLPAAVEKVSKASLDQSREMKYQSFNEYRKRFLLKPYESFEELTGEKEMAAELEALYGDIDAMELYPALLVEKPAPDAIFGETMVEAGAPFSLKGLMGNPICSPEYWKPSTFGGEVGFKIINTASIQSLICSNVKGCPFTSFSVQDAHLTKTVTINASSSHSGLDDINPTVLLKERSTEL
Chain of rat Monoamine Oxidase, MAO-B, Central (MAOBC), Maob (gene 25750) (P19643 whole entry, looked up): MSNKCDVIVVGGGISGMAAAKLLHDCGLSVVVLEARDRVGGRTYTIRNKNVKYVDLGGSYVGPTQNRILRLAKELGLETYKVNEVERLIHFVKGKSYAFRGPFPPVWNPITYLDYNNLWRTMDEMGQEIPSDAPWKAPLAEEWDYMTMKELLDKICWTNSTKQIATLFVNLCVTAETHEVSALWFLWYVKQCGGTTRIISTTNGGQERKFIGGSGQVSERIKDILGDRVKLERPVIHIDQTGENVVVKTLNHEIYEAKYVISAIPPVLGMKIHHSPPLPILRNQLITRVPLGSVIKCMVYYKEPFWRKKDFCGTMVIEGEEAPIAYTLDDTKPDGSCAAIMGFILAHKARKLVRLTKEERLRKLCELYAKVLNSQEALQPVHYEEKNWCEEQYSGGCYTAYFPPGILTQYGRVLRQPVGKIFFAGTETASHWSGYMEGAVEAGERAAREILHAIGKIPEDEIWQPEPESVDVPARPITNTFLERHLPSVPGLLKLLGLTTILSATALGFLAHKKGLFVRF
Chain of rat Monoamine Oxidase, MAO-B, Peripheral (MAOBP), Maob (gene 25750) (P19643 whole entry, looked up): as above
Chain of rat Acetylcholinesterase (AChE), Ache (gene 83817) (P37136 whole entry, looked up): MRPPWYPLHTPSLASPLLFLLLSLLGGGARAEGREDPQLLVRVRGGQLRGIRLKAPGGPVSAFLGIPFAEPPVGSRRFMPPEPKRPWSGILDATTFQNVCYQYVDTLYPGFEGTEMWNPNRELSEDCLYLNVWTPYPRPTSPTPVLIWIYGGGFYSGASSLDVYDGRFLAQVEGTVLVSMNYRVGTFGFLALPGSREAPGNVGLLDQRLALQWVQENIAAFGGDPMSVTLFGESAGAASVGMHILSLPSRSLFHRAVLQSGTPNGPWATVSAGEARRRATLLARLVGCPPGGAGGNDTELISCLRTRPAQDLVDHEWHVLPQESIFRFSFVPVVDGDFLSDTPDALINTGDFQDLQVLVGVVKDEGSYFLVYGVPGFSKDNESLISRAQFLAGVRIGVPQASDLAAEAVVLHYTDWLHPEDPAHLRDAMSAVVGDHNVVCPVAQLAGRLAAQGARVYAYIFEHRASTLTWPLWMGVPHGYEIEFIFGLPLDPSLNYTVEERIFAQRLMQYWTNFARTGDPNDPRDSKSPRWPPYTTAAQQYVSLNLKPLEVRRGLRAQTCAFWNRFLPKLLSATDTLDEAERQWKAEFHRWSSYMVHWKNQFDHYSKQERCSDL
Chain of rat Adenylate Cyclase, Forskolin Stimulated, Adcy5 (gene 64532) (Q04400 whole entry, looked up): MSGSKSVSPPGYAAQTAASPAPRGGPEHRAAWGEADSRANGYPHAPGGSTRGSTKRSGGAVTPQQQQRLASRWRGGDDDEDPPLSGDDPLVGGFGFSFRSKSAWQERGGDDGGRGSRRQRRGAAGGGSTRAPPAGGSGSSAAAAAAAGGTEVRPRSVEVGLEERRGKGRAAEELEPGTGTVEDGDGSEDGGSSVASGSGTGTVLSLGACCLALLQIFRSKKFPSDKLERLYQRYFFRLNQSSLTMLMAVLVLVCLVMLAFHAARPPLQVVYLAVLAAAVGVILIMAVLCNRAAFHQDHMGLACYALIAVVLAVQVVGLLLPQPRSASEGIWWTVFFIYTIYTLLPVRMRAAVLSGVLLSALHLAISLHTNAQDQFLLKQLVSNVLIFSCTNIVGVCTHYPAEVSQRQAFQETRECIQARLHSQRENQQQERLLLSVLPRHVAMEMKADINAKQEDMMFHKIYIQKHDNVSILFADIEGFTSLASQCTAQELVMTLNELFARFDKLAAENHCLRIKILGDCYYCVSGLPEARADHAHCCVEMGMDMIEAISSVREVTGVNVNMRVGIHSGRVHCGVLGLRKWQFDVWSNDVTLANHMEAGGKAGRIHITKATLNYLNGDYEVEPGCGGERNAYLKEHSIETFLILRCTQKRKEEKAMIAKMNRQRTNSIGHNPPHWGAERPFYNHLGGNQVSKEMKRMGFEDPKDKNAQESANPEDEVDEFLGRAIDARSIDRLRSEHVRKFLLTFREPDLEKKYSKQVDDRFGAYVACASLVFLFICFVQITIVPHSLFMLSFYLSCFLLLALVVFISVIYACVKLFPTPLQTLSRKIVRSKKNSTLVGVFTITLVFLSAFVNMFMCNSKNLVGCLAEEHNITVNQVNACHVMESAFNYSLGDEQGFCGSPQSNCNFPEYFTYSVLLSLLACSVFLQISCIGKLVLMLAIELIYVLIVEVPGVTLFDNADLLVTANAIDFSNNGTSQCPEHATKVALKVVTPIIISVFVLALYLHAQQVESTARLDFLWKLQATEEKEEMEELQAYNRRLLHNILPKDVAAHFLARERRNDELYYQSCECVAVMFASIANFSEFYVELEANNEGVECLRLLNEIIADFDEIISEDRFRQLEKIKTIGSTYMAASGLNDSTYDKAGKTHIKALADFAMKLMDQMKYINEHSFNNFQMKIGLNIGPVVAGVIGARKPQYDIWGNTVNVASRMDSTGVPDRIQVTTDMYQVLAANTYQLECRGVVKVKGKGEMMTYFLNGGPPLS
Chain of rat Catechol-O-Methyl Transferase (COMT), Comt (gene 24267) (P22734 whole entry, looked up): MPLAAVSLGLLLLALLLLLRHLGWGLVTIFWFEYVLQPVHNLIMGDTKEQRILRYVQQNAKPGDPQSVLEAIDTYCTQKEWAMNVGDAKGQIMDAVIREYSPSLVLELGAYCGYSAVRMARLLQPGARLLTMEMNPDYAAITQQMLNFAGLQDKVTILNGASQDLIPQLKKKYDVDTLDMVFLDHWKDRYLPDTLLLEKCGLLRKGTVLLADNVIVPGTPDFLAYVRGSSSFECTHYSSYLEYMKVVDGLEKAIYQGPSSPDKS

C=C(C)C(=O)[O][Sn]([CH2]CCC)([CH2]CCC)[CH2]CCC
outcome [1]: inactive
AC50 [2]: 25 µM (active)
AC50 [3]: 10.6 µM (active)

CC(C)(C)CC(C)(C)c1ccc(O)cc1
outcome [4]: inactive

O=C(Nc1ccc2[nH]ccc2c1)c1cc2cc(F)ccc2n1Cc1cccc(F)c1
outcome [2]: inactive

ClC1(Cl)C2(Cl)C3(Cl)C4(Cl)C(Cl)(Cl)C5(Cl)C3(Cl)C1(Cl)C5(Cl)C24Cl (centres undefined)
outcome [4]: inactive

CC(C)(OO)c1ccccc1
AC50 [4]: 6.28 µM (active)
AC50 [5]: 2.76 µM (active)

CC(=O)[O][Hg][c]1ccccc1
AC50 [1]: 26.8 µM (active)
AC50 [6]: 1.13 µM (active)
AC50 [7]: 25 µM (active)
AC50 [2]: 37.4 µM (active)

ClCCBr
outcome [5]: inactive

COc1cc2c(cc1OC)[C@@]13CCN4CC5=CCO[C@H]6CC(=O)N2[C@H]1[C@H]6[C@H]5C[C@H]43
AC50 [8]: 18.1 µM (active)

COc1cc(OC)nc(NC(=O)NS(=O)(=O)c2ncccc2C(=O)N(C)C)n1
outcome [4]: inactive
AC50 [5]: 7.06 µM (active)

CCCCCCCCCl
AC50 [5]: 0.0723 µM (active)

OCc1ccco1
AC50 [5]: 6.01 µM (active)

CCOC(=O)Nc1cccc(OC(=O)Nc2ccccc2)c1
AC50 [5]: 8.56 µM (active)

Clc1ccc(C2(Cn3cncn3)CC(Br)CO2)c(Cl)c1 (centres undefined)
outcome [5]: inactive

CC(=O)C(Cl)C(=O)N(C)C (centres undefined)
outcome [5]: inactive

COC(=O)Cc1ccccc1
outcome [5]: inactive

CC(C)(C)c1cc(O)ccc1O
AC50 [4]: 6.85 µM (active)
AC50 [5]: 11 µM (active)

C[C@]12CCC(=O)C[C@@H]1CC[C@@H]1[C@@H]2CC[C@]2(C)[C@@H](O)CC[C@@H]12
outcome [9]: inactive

CCC(=O)C(CC(C)N(C)C)(c1ccccc1)c1ccccc1 (centres undefined)
AC50 [7]: 2.99 µM (active)
AC50 [3]: 6.89 µM (active)
AC50 [9]: 4.1 µM (active)

Nc1cccc2ccccc12
AC50 [5]: 13.6 µM (active)

CCN1CCC2(CC1)COc1cc3c(cc12)N(C(=O)c1ccc(-c2ccc(-c4nnc(C)o4)cc2C)cc1)CC3
AC50 [8]: 3.06 µM (active)
AC50 [6]: 23.4 µM (active)
outcome [7]: inactive
AC50 [5]: 4.68 µM (active)
AC50 [3]: 9.79 µM (active)
AC50 [9]: 19.5 µM (active)

Nc1ccc(-c2ccc(N)c(Cl)c2)cc1Cl
AC50 [5]: 1.64 µM (active)

O=[N+]([O-])c1ccc2c3c(cccc13)CC2
AC50 [5]: 18.9 µM (active)

Oc1cccc2cccnc12
AC50 [10]: 1.53 µM (active)
outcome [7]: inactive

Cl/C=C\C[N+]12CN3CN(CN(C3)C1)C2
AC50 [5]: 5.46 µM (active)

O=c1[nH]c(=O)[nH]c(=O)[nH]1
outcome [4]: inactive

ClC(Cl)=C(Cl)C(Cl)=C(Cl)Cl
outcome [5]: inactive

CCOC(=O)/C=C(C)/C=C/C[C@@H](C)CCCC(C)C
AC50 [5]: 31.3 µM (active)

Oc1ccc(-c2ccccc2)cc1
outcome [5]: inactive

CC12CC1(C)C(=O)N(c1cc(Cl)cc(Cl)c1)C2=O (centres undefined)
AC50 [4]: 3.77 µM (active)
outcome [6]: inactive
outcome [5]: inactive
outcome [9]: inactive

O=C(O)C(F)(F)C(F)(F)C(F)(F)C(F)(F)C(F)(F)C(F)(F)C(F)(F)C(F)(F)C(F)(F)C(F)(F)F
outcome [5]: inactive
